PubChem BioAssay (EPA / NIEHS)
Activity calls are given as the source filed them. Rule for the calls: active = hit-call score of the fitted dose curve at least 0.9, where 1 is the maximum; inactive = score below 0.9.

Columns and labels:
Details in all cases: mRNA level, 48 h; actives raise or lower the signal
[1] = read-out: Peroxisomal acyl-coenzyme A oxidase 1 (ACOX1) gene, ACOX1 (gene 51); test: LTEA_HepaRG_ACOX1: Life Technologies and Expression Analysis (LTEA) Assay for Peroxisomal acyl-coenzyme A oxidase 1 (ACOX1) gene using HepaRG (AID 2283467)
Procedure, shortened: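 Differentiated human HepaRG cells were exposed in duplicate for 48 h in serum-free induction medium to eight half-log concentrations up to 100 uM in 0.5% DMSO. ACOX1 mRNA was then quantified by TaqMan qRT-PCR, normalized to ACTB, GAPDH and POLR2A.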

[2] = read-out: Alkaline Phosphatase, Placental (ALPP) gene, ALPP (gene 250); test: LTEA_HepaRG_ALPP: Life Technologies and Expression Analysis (LTEA) Assay for Alkaline Phosphatase, Placental (ALPP) gene using HepaRG (AID 2283468)
Procedure, shortened: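 Using human liver HepaRG cells, chemicals are tested in duplicate over 48 h at half-log concentrations topping at 100 uM; phenobarbital 1 mM serves as induction control. ALPP mRNA change by qRT-PCR, bidirectional fit against vehicle.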

[3] = read-out: Bcl-2 (BAD) gene, BAD (gene 572); test: LTEA_HepaRG_BAD: Life Technologies and Expression Analysis (LTEA) Assay for Bcl-2 (BAD) gene using HepaRG (AID 2283469)
Procedure, shortened: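 Differentiated human HepaRG cells in serum-free induction medium were exposed in duplicate for 48 h to eight concentrations (top 100 uM, half-log steps, 0.5% DMSO). BAD mRNA was quantified by qRT-PCR normalised to ACTB, GAPDH and POLR2A, with bidirectional fitting versus DMSO.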

[4] = read-out: Bcl-2 (BAX) gene, BAX (gene 581); test: LTEA_HepaRG_BAX: Life Technologies and Expression Analysis (LTEA) Assay for Bcl-2 (BAX) gene using HepaRG (AID 2283470)
Procedure, shortened: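 HepaRG (human liver), 48 h exposure, duplicate wells. 8-pt curve, half-log from 100 uM, 0.5% DMSO. BAX transcript by TaqMan qRT-PCR; ACTB/GAPDH/POLR2A normalization; gain or loss vs DMSO baseline.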

[5] = read-out: adenosine kinase (ADK) gene, ADK (gene 132); test: LTEA_HepaRG_ADK: Life Technologies and Expression Analysis (LTEA) Assay for adenosine kinase (ADK) gene using HepaRG (AID 2283471)
Procedure, shortened: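 ADK expression quantified by qRT-PCR, normalised to three housekeeping genes, after 48 h exposure of HepaRG cells to eight concentrations (top 100 uM, half-log steps, duplicate, 0.5% DMSO). Up- or down-regulation fitted relative to vehicle.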

[6] = read-out: Alpha-fetoprotein (AFP) gene, AFP (gene 174); test: LTEA_HepaRG_AFP: Life Technologies and Expression Analysis (LTEA) Assay for Alpha-fetoprotein (AFP) gene using HepaRG (AID 2283472)
Procedure, shortened: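 HepaRG, single lot; 48 h post-plating -> serum-free induction medium; cpd 8-pt, 100 uM top, half-log, 0.5% DMSO, duplicate, 48 h. RNA -> qRT-PCR AFP, norm ACTB/GAPDH/POLR2A. Bidirectional fit vs DMSO.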

BCL2L11 (gene 10018) = test: LTEA_HepaRG_BCL2L11: Life Technologies and Expression Analysis (LTEA) Assay for Bcl-2 (BCL2L11) gene using HepaRG (AID 2283473)
Procedure, shortened: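 Human hepatic HepaRG cultures are treated 48 h with test chemicals (maximum 100 uM, 0.5% DMSO vehicle). Expression of BCL2L11 is measured by qRT-PCR against ACTB, GAPDH and POLR2A, with activity in either direction scored relative to vehicle.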

[7] = read-out: Apolipoprotein A-V (APOA5) gene, APOA5 (gene 116519); test: LTEA_HepaRG_APOA5: Life Technologies and Expression Analysis (LTEA) Assay for Apolipoprotein A-V (APOA5) gene using HepaRG (AID 2283474)
Description: (§1) LTEA_HepaRG is a cell based, multiplexed-readout assay that uses HepaRG, a human liver cell line, with measurements taken at 48 hours after chemical dosing on a 96-well plate.LTEA_HepaRG_APOA5 is one of 102 assay component(s) measured in the LTEA HepaRG cell culture assay. It is a marker of Steatosis.Data from the assay component LTEA_HepaRG_APOA5 was analyzed into 1 endpoint. This assay endpoint, LTEA_HepaRG_APOA5, was analyzed with bidirectional fitting relative to DMSO as the negative control and baseline of activity. Using a type of inducible reporter, measures of mRNA induction for gain or loss-of-signal activity can be used to understand regulation of transcription factor activity. To generalize the intended target to other relatable targets, this assay endpoint is annotated to the apolipoprotein intended target family, where the subfamily is Steatosis.
(§2) A total of 1060 chemcials from the ToxCast library were tested in eight-point concentration-response experiments. Cell culture and cytotoxicity assays were conducted at Thermo Fisher Scientific's Custom Services facility (Madison, WI). A single lot of human HepaRG cells (Thermo Fisher Scientific, Frederick, MD) was used for the cell culture experiments. 96-well format collagen type I coated plates of human HepaRG cells were prepared using established methods. Briefly, cryopreserved HepaRG cells were thawed, plated at a density of approximately 100,000 cells/well in HepaRG Thaw, Plate, and General Purpose media (HPRG770, Thermo Fisher Scientific), and incubated for 48 hours. […] Fluidigm's 96.96 Dynamic ArrayTM (Fluidigm, Amsterdam, the Netherlands) technology was used for gene expression analyses by quantitative reverse transcription polymerase chain reaction (qRT-PCR, performed by Quintiles/Expression Analysis, Durham, NC)89. […]

[8] = read-out: Apoptosis regulator Bcl-2 (Homo sapiens) (UniProt P10415); test: LTEA_HepaRG_BCL2: Life Technologies and Expression Analysis (LTEA) Assay for Bcl-2 gene using HepaRG (AID 2283475)
Procedure, shortened: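 HepaRG, plated 48 h then switched to serum-free induction medium; dosed 48 h, 8 conc. (max 100 uM, half-log steps), duplicate, 0.5% DMSO. Lysis in RLT, RNA isolated, TaqMan qRT-PCR for BCL2; ACTB/GAPDH/POLR2A normalisation; bidirectional fit vs DMSO.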

[9] = read-out: Bcl-2 (BID) gene, BID (gene 637); test: LTEA_HepaRG_BID: Life Technologies and Expression Analysis (LTEA) Assay for Bcl-2 (BID) gene using HepaRG (AID 2283476)
Description: as §1, with “plate.LTEA_HepaRG_BID” for “plate.LTEA_HepaRG_APOA5”, “Cell proliferation, survival, death.Data” for “Steatosis.Data”, “LTEA_HepaRG_BID” for “LTEA_HepaRG_APOA5”, “LTEA_HepaRG_BID,” for “LTEA_HepaRG_APOA5,”, “cell cycle” for “apolipoprotein”, “Cell proliferation, survival, death.” for “Steatosis.”
as §2

Measured: outcome

Chain of Apoptosis regulator Bcl-2 (Homo sapiens) (P10415 whole entry, looked up): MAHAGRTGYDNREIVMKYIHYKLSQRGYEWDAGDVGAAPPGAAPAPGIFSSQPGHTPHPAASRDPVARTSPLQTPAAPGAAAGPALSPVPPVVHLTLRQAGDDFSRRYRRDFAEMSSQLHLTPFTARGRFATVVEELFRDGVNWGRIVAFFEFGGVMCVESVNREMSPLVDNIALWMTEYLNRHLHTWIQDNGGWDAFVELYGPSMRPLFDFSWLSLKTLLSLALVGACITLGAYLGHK

Nc1ccc(C(=O)O)cc1
inactive: all assays above

C1CNCCN1
inactive: all assays above

Cc1ccc([N+](=O)[O-])cc1N
inactive: all assays above
